# High-throughput results as filed in PubChem BioAssay.
# A selection: hits, their analogues and other compounds. The true share with any hit is near 4.5%.
# TPT1 inh: C. albicans TPT1 enzyme inhibition; recombinant caTPT1, FP RNA substrate dephosphorylation; inhibition, % at 5 µM; actives 0.81% (n = 300,000);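 active = inhibition above the mean of all tested compounds plus 3 SD, set per screening campaign, cut at about 24% in these data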;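 note: plate controls were DMSO alone for no effect and ferristatin control at 100 nM for full effect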
# dFosB act: enhances mouse delta FosB homodimer DNA binding | AID 493131 | purified delta FosB, TAMRA-CDK5 oligo fluorescence polarization; percent of positive-control signal above neutral wells | activation, % at 25 µM | actives 0.99% (n = 340,000);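 active = mean activation above about 17%, with every replicate also reaching it, limit read from the data, passing the limit was not always enough; inconclusive = only one of the two conditions met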
# Target sequence (P13346 whole entry, looked up): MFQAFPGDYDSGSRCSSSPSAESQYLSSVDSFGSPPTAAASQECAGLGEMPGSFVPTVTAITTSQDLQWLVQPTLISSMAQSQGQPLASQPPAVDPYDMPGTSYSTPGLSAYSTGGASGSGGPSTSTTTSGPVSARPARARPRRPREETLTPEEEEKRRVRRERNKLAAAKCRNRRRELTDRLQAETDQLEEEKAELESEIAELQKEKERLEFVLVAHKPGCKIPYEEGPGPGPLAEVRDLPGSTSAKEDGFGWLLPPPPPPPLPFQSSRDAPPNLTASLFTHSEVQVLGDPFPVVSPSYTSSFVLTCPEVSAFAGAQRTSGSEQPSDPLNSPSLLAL
# ZTA counter: counter-screen for EBNA-1 inhibitors: inhibitors of Epstein-Barr virus ZTA; ZTA-DNA binding, fluorescence polarization; inhibition, % at 11 µM; actives 0.15% (n = 320,000); AID 2234; in the data active = inhibition above about 33%
# NR3A LBD binder: NR3A (human) ligand-binding domain modulation. NR3A LBD differential scanning fluorimetry, Tm shift; 0% = protein alone, 100% = glycine-bound protein. Tm shift relative to glycine control, % at 25 µM. actives 2.5% (n = 340,000). AID 1259313;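 active = melting temperature shift of at least 10% of the positive control shift, at one fixed dose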
# EBNA-1 inh: blocks EBNA-1 binding to DNA. EBNA-1 DNA binding, fluorescence polarization. AID 1950. inhibition, % at 14.8 µM. actives 0.34% (n = 300,000); in the data active = inhibition above about 28%
# Rpn11 inh: Rpn11 (human) deubiquitinase inhibition; human 26S proteasome, Ub4-pepOG fluorescence polarization; 20S core pre-blocked with epoxomicin; AID 588493; inhibition, % at 20 µM; O00487; actives 0.59% (n = 360,000);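 active = inhibition at 20 µM, scaled to each plate's controls, above about 33%, limit read from the data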
# * marks the source's active call; other numbers are inactive results; ? = inconclusive; . = not tested or not shown.
SMILES,TPT1 inh,dFosB act,ZTA counter,NR3A LBD binder,EBNA-1 inh,Rpn11 inh
CCN(CC(=O)Nc1ccc(NC(C)=O)cc1)C(=O)/C=C/c1ccc2c(c1)OCO2,0,0,-11,31*,-8,3
COc1ccc2nc3sc(C(=O)NCCN4CCc5ccccc5C4)cc3cc2c1,0,-21,5,19*,-5,-2
CCOc1ccc(/C=N/NC(=O)c2cc(-c3cccn3C)n[nH]2)cc1,0,0,12,22*,14,0
OCCN(CCO)c1ccc(C(c2ccc(Cl)cc2)c2ccc(N(CCO)CCO)cc2Cl)c(Cl)c1,2,1,-3,28*,-1,13
Cc1ccccc1Nc1nc(N)c2ccccc2n1,1,-3,-2,6,0,-3
O=C(COC(=O)C1CC2C=CC1C2)Nc1ccc([N+](=O)[O-])cc1 (stereo unspecified),.,-3,.,-20,.,2
CC(C)(C)C1CCC2(CC1)C(C#N)=C(SCC(=O)NC1CCCCC1)NC(=O)C2C#N (stereo unspecified),-4,-12,7,12*,3,4
Nc1cc(-c2ccc(Br)cc2)nc2cc(-c3ccccc3)nn12,-1,1,-19,34*,14,6
Cc1ccc(NC(=O)CC2C(=O)N(Cc3ccccc3)C(=S)N2NC(=O)c2ccccc2)c(C)c1 (stereo unspecified),-4,5,-3,11*,5,-7
OCCCNc1ncnc2sc(-c3ccccc3)cc12,-3,1,-7,-1,4,-9
COC(=O)CSc1nc2sc3c(c2c(=O)n1-c1ccccc1)CCN(C)C3,6,-10,-1,0,8,2
OCCNc1nc2ccccc2nc1NCCO,-1,-7,7,-3,-2,-2
CCN(CC)CCCNc1nc2ccccc2c2nc(-c3ccncc3)nn12,0,67*,2,.,8,2
Cn1ncc2c(Nc3ccc(-c4ccccc4)cc3)ncnc21,0,-6,19,4,10,2
CC(=O)Nc1cccc(NC(=O)c2cc(Cl)ccc2Cl)c1,-2,-2,-1,0,-2,7
CC(/C=N/NC(=O)c1nnn(-c2nonc2N)c1C(C)C)=C\c1ccco1,2,-9,-8,19*,2,18
O=C(CN(Cc1cccs1)S(=O)(=O)c1ccc(S(=O)(=O)NC2CCCCC2)cc1)Nc1ccccc1,-2,-1,9,13*,5,2
C/C(=N\NC(=O)c1c(Cl)c(C)nn1C)c1cccc(NC(=O)c2cccc(F)c2)c1,0,-7,11,-4,4,20
O=S(=O)(NCc1ccc(F)cc1)c1ccc(-n2cccn2)cc1,1,-1,15,2,-2,3
COc1ccc(CNC(=O)Cn2nc(C(F)(F)F)c(Br)c2C)cc1,-1,10,4,-3,-6,-4
CCOc1ccc(/C=C(\C(=O)O)c2ccc(S(=O)(=O)N3CCCCC3)s2)cc1OC,.,-4,.,18*,.,-3
Cc1ccc2nc(Cl)c(/C=N/NC(=O)[C@H]3C[C@@H]3c3ccccc3)cc2c1,-1,-11,-23,0,8,-3
COc1ccc(/C=C/c2ccc(=O)n(Cc3ccccc3)n2)cc1,-2,-6,-3,15*,-21,-4
Cc1sc(NC(=S)NC(=O)c2ccccc2)c(C#N)c1C,2,0,-19,-2,-16,4
Cc1ccc(C2C(C#N)=C(N)Oc3cc(C)oc(=O)c32)o1 (stereo unspecified),1,-11,18,1,9,-2
SMILES,TPT1 inh,dFosB act,ZTA counter,NR3A LBD binder,EBNA-1 inh,Rpn11 inh
Cc1ccc(C(=O)Nc2ccc(C)c(S(=O)(=O)Nc3ccccc3Cl)c2)s1,-3,-8,-10,11*,4,-4
O=C1C=C(c2cccc(O)c2)CCC1,1,2,16,3,16,-2
NC(N)=NS(=O)(=O)c1ccc(NC(=S)NC(=O)/C=C/c2cccs2)cc1,-6,62*,13,11*,19,7
Cc1cc(NC(=O)Nc2ccc(Cl)c(Cl)c2)no1,-5,-3,-9,-3,-9,6
COc1ccc(/C=N/NC(=O)c2ccc(COCC(F)(F)C(F)F)cc2)cc1,2,-1,-2,12*,11,-2
NC(=O)c1cc(-c2csc(NCCc3ccccc3)n2)ccc1O,2,-13,12,10*,-1,-4
Clc1ccc(/C=C\c2nccc3c2[nH]c2ccccc23)cc1,.,27*,.,20*,.,14
COc1ccc([C@H]2CC(=O)C=C(c3ccc(F)cc3OCc3ccccc3)C2)cc1,.,1,10,0,.,2
CCOc1ccccc1NC(=O)c1ccc(OCC(=O)N2CCOCC2)c(OC)c1,.,-3,.,-1,.,2
CN1c2ccsc2C(O)=C(C(=S)Nc2ccc(F)c(Cl)c2)S1(=O)=O,0,3,11,26*,2,6
C#C[C@]1(O)CC[C@H]2[C@@H]3[C@H](C)CC4=C(CCC(=O)C4)[C@H]3CC[C@@]21C,2,.,4,.,-4,.
COc1ccc(CN2C[C@H]3CCCN3c3cc(Br)ccc3S2(=O)=O)cc1,.,-5,.,18*,.,-6
Cc1nc2c(C)cccn2c1/C(O)=C1\C(=O)C(=O)N(CCN(C)C)C1c1cccs1 (stereo unspecified),.,7,.,-2,.,-2
CCc1ccc(N(CC(=O)NCC2CCCO2)C(=O)CCC(=O)Nc2nccs2)cc1 (stereo unspecified),2,-4,-3,-3,-1,2
Cc1[nH]n(-c2ccccc2)c(=O)c1/C=C1\C=NN=C1c1ccccc1,-1,-16,-4,-5,0,2
COC1OC(COC(=O)c2ccccc2)C(OC(=O)c2ccccc2)C1OC(=O)c1ccccc1 (stereo unspecified),4,-18,-7,-1,-5,0
CCOC(=O)c1ccc(NC(=O)Nc2ccc3c4c(cccc24)C(=O)N3CC)cc1,5,-5,-8,17*,15,.
COc1cccc(NC(=S)N2CCN(C)CC2)c1,-3,-1,-11,-1,-6,-4
CC(C)c1nc(SCC(=O)Nc2c[nH]c(=O)[nH]c2=O)c2cnn(-c3ccccc3)c2n1,1,153*,-7,-2,-12,4
CCN1C(=O)/C(=C/C=C2\C=CN(CC)c3ccccc32)SC1=S,2,-5,0,-17,-4,8
COc1cc(NC(=O)c2cccnc2)ccc1-c1cc2ccccc2oc1=O,-4,.,-13,.,-1,.
N#Cc1ccc(/C=C\c2nccc3c2[nH]c2ccccc23)cc1,13,?,10,12*,4,31
COc1ccc(C)cc1NC(=O)C1CCCN(S(=O)(=O)c2ccc3[nH]c(=O)ccc3c2)C1 (stereo unspecified),1,-16,1,15*,-12,4
O=C(CN1C(=O)c2ccccc2S1(=O)=O)NCc1c(F)cccc1F,-2,-3,2,3,-5,-1
